# Laboratory results as given in PubChem BioAssay (NCI).
# This is part of a sample that, as a whole, favours compounds with a hit. Of some 83,000 tested, about 20% had one in any assay.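 A percent growth of 40 corresponds to 60% growth inhibition; 0 means no net growth; -100 means all cells died. Active threshold: below 10.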 Activity calls are given as the source filed them.
# System: OVCAR-3 ovarian
# Assay: NCI-60 one-dose screen, 48 h (100 = growth as untreated, 0 = no growth, -100 = all killed)
# Details: 10 µM unless noted
# Description: Growth inhibition of the OVCAR-3 human tumor cell line is measured as a screen for anti-cancer activity. Cells are grown in 96 well plates and exposed to the test compound for 48 hours. Compounds are tested at a single concentration, which is 10^-5 M for most compounds. The reported endpoint is percent growth (GI% or GIPRCNT), where numbers from 0 - 100% represent growth inhibition, and numbers from -100% - 0 represent cell death. For example, a value of 40 represents 60% growth inhibition. A value of 0 means no net growth occurred over the course of the experiment. A value of -40 indicates 40% of cells at the beginning of the experiment died by the end of the experiment. A value of -100 means all cells are dead at the end of the experiment.
# NCI-60 Human Tumor Cell Lines Screen was performed using the standard one-dose NCI protocol, which is described in more detail at https://dtp.cancer.gov/discovery_development/nci-60/default.htm.
# Compounds with GIPRCNT values below 10 were considered active. Activity score was based on GIPRCNT using the following formula: […]
# Score is 0 for GIPRCNT values of 100 or above, 50 for GIPRCNT values of 0, and 100 for GIPRCNT values of -100.
row,SMILES,growth
1,COc1cc(C)cc2oc3oc(=O)c(-c4nc5ccccc5s4)cc3c(=O)c12,85.3% (inactive)
2,COc1ccc(-c2c(C)nn3c(NCCN4CCOCC4)cc(C)nc23)cc1OC,103% (inactive)
3,CC(C)(C)OC(=O)N1C=C/C(=C\Cn2cc(-c3ccccc3)nn2)CC1,86.6% (inactive)
4,O=C1CN(Cc2ccc(C(=O)NO)cc2)C(=O)[C@@H](Cc2ccccc2)N1,109% (inactive)
5,COC(=O)c1cc(O)c2c(c1C(=O)OC)C[C@H]1[C@@H]3CC=C4C[C@@H](O)CC[C@]4(C)[C@H]3CC[C@]21C,33.2% (inactive)
6,O=C(Nc1ccc(C(=O)/C=C/c2ccc(N3CCOCC3)cc2)cc1)Nc1ccc([N+](=O)[O-])cc1,93.9% (inactive)
7,C[C@]12CCc3nc(Nc4ccccc4)sc3C1=CC[C@@H]1[C@@H]2CC[C@]2(C)/C(=N/NC(N)=S)CC[C@@H]12,-21.2% (active)
8,CCCCOC(=O)c1cccc([N+](=O)[O-])c1,114% (inactive)
9,O=C(CCCCCCSc1nc(-c2ccc(Cl)cc2)cc(-c2ccc(Cl)cc2)n1)NO,22.9% (inactive)
10,C=C(C)[C@@H]1CC[C@]2(C(N)=O)CC[C@]3(C)[C@H](CC[C@@H]4[C@@]5(C)CC[C@H](O)C(C)(C)[C@@H]5CC[C@]43C)[C@@H]12,-46.6% [100 µM] (active)
11,NC1=NC(=O)NC1(c1ccccc1)c1ccccc1,105% (inactive)
12,CC1(C)CC[C@]2(C(N)=O)CC[C@]3(C)C(=CC[C@@H]4[C@@]5(C)C/C(=C/c6cccnc6)C(=O)C(C)(C)[C@@H]5CC[C@]43C)[C@@H]2C1,-64.2% [100 µM] (active)
13,N#C/C(C(=O)c1ccccc1)=C1/C(=O)Nc2ccc(F)cc21,106% (inactive)
14,O=C1CC(c2ccc3c(c2)OCO3)Nc2ccccc21 (stereo not given),-19.5% (active)
15,CCOc1cccc2c(NC(C)CCCN(CC)CC)c(C)cnc12 (stereo not given),110% (inactive)
16,O=C(Nc1cccc2ccccc12)c1cc2ccccc2cc1O,19.9% (inactive)
17,C=C(C)[C@@H]1CC[C@]2(C(=O)NCCCCCCN(CCCN)CCCN)CC[C@]3(C)[C@H](CC[C@@H]4[C@@]5(C)CC[C@H](OCCCN)C(C)(C)[C@@H]5CC[C@]43C)[C@@H]12,71.8% [100 µM] (inactive)
18,CCCCCn1c(C)cc(/C=C\c2ccc3cc(C)ccc3[n+]2C)c1C,-72.7% (active)
19,COc1ccc2nc3ccccc3c(NCCNCCO)c2c1,-41.6% (active)
20,COc1cc2c(c(OC)c1OC)-c1ccc(NNC(N)=S)c(=O)cc1[C@@H](NC(C)=O)CC2,-56.8% (active)

row,SMILES,growth
1,O=S(=O)(NCCCNc1nccc(-c2c(-c3cccc(F)c3)nc3occn23)n1)c1cccc2ccccc12,56.3% (inactive)
2,CC(C)CSc1ncnc2nc[nH]c12,103% (inactive)
3,CCc1cccc(Cl)c1,110% (inactive)
4,CNC(=O)c1cc(Oc2cccc3nc(NC(=O)Nc4cc(C(F)(F)F)cc(C(F)(F)F)c4)ccc23)ccn1,-15% (active)
5,NS(=O)(=O)c1ccc(CCN2C(=O)/C(=C\c3ccccc3)C=C2c2ccc(Cl)cc2)cc1,96.9% (inactive)
6,CSc1nc(N)c(N=Nc2ccc(S(=O)(=O)Nc3nnc(C)s3)cc2)c(=O)[nH]1,106% (inactive)
7,COc1c(C(C)=O)c(OCCCCOc2c(C(C)=O)c(OC)c3ccoc3c2OC)c(OC)c2occc12,61.4% (inactive)
8,COc1cc(C)cc2oc3oc(=N)c(C(=O)c4ccccc4)cc3c(=O)c12,101% (inactive)
9,COc1ccc2nc3c(cc2c1)C(=O)CC(C(F)(F)F)C3 (stereo not given),5.3% (active)
10,CC1(C)C(=NO)C(C)(C)C1=NO,117% (inactive)
11,O=C1C(Cl)=C(Nc2ccc3cn[nH]c3c2)C(=O)c2ccccc21,-100% (active)
12,C=CCCCCOc1ccccc1-c1cnc(OCCCCC=C)n1C,51.3% (inactive)
13,O=C(C[n+]1ccn(CC(OCc2ccc(Cl)cc2Cl)c2ccc(Cl)cc2Cl)c1)c1ccc(F)cc1 (stereo not given),-93% (active)
14,O=C(O)c1ccccc1C(F)(F)F,97.9% (inactive)
15,c1ccc(-c2nc(N3CCCNCC3)c3nc(-c4ccccc4)oc3n2)cc1,-69.8% (active)
16,Cc1ccc(Cn2c(O)c(N=NC(=O)c3ccc(S(N)(=O)=O)cc3)c3ccccc32)cc1,107% (inactive)
17,Nc1cc(Cl)cc2cccnc12,119% (inactive)
18,c1coc2occoc=2o1,103% (inactive)
19,N#Cc1c(N2CCOCC2)nc(=S)[nH]c1-c1ccco1,64.7% (inactive)
20,COc1ccc(-c2cc(-c3ccc(Cl)cc3)nc(SCCCCCCC(=O)NO)n2)cc1,39% (inactive)
